The compounds below were run on Pseudomonas aeruginosa PA14 dppA1-A5 penta mutant + pBBR5.DppA1 (PA14_58350) (assay: respiration area under curve with compound as sole nitrogen source, 24 h (OmniLog AUC (arbitrary units)); higher = more respiration / better utilisation as nitrogen source, active = 2000 or more).
Method: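 Biolog Phenotype MicroArray plates PM6-PM8: each di/tripeptide is the sole nitrogen source. Tetrazolium reduction was read in the OmniLog for 24 h at 37°C and summarised as area under the respiration curve (arbitrary units). Values below 2000 count as no respiration. Strain is the SBP penta mutant complemented with DppA1 on a plasmid under its native promoter. Lys/His/Cys peptides are excluded.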
`CC[C@H](C)[C@H](N)C(=O)N[C@@H](CCCN=C(N)N)C(=O)O` (plate: PM6) was tested, and the “respiration area under curve” value was 7890 (active). `O=C(O)[C@H](Cc1ccccc1)NC(=O)[C@@H]1CCCN1` (plate: PM7) was tested, and the “respiration area under curve” value was 6240 (active). `N[C@@H](Cc1ccccc1)C(=O)NCC(=O)NCC(=O)O` (plate: PM8) was tested, and the “respiration area under curve” value was 7350 (active). In the case of `NCC(=O)NCC(=O)O` (plate: PM6), the “respiration area under curve” value is reported as 2050 (active). `NCC(=O)N[C@H](CC(=O)O)C(=O)O` (plate: PM8) was tested, and the “respiration area under curve” value was 0 (inactive). With `C[C@H](NC(=O)CCN)C(=O)O` (plate: PM8) the “respiration area under curve” value was 4280 (active). For `NC(=O)CC[C@H](NC(=O)[C@@H](N)CCCN=C(N)N)C(=O)O` (plate: PM6), the “respiration area under curve” value was 8870 (active). For `N[C@@H](Cc1ccccc1)C(=O)N[C@@H](CCC(=O)O)C(=O)O` (plate: PM8), the “respiration area under curve” value was 2880 (active). With `CC(C)[C@H](NC(=O)[C@@H](N)Cc1ccccc1)C(=O)O` (plate: PM8) the “respiration area under curve” value was 5720 (active). With `NC(N)=NCCC[C@H](NC(=O)[C@@H](N)CCCN=C(N)N)C(=O)O` (plate: PM6) the “respiration area under curve” value was 8780 (active). `NCC(=O)N[C@H](CO)C(=O)O` (plate: PM8) was tested, and the “respiration area under curve” value was 408 (inactive). For `NCC(=O)N[C@@H](Cc1c[nH]c2ccccc12)C(=O)O` (plate: PM6), the “respiration area under curve” value was 49.2 (inactive). `CC(C)[C@H](NC(=O)[C@@H](N)CCCN=C(N)N)C(=O)O` (plate: PM6) was tested, and the “respiration area under curve” value was 7530 (active). In the case of `CC[C@H](C)[C@H](N)C(=O)N[C@@H](CCC(N)=O)C(=O)O` (plate: PM6), the “respiration area under curve” value is reported as 5000 (active). With `CC[C@H](C)[C@H](NC(=O)[C@@H](N)CCCN=C(N)N)C(=O)O` (plate: PM6) the “respiration area under curve” value was 8150 (active). For `NC(=O)CC[C@H](NC(=O)[C@@H](N)CO)C(=O)O` (plate: PM8), the “respiration area under curve” value was 7790 (active). `N[C@@H](CC(=O)O)C(=O)N[C@@H](CCC(=O)O)C(=O)O` (plate: PM6) was tested, and the “respiration area under curve” value was 437 (inactive). `O=C(O)[C@H](CO)NC(=O)[C@@H]1CCCN1` (plate: PM8) was tested, and the “respiration area under curve” value was 5440 (active). `CC(C)[C@H](NC(=O)[C@@H](N)Cc1ccc(O)cc1)C(=O)O` (plate: PM8) was tested, and the “respiration area under curve” value was 6630 (active). For `CC(C)C[C@H](NC(=O)[C@@H](N)[C@@H](C)O)C(=O)O` (plate: PM7), the “respiration area under curve” value was 4760 (active). `O=C(O)CNC(=O)[C@@H]1CCCN1` (plate: PM7) was tested, and the “respiration area under curve” value was 6590 (active). `NC(=O)CC[C@H](NC(=O)[C@@H](N)Cc1ccc(O)cc1)C(=O)O` (plate: PM7) was tested, and the “respiration area under curve” value was 12100 (active). For `C[C@@H](N)C(=O)NCC(=O)O` (plate: PM8), the “respiration area under curve” value was 5420 (active). In the case of `C[C@@H](O)[C@H](N)C(=O)NCC(=O)O` (plate: PM7), the “respiration area under curve” value is reported as 6220 (active). For `CC[C@H](C)[C@H](N)C(=O)N[C@@H](Cc1c[nH]c2ccccc12)C(=O)O` (plate: PM6), the “respiration area under curve” value was 287 (inactive). `N[C@@H](Cc1ccccc1)C(=O)N1CCC[C@H]1C(=O)O` (plate: PM7) was tested, and the “respiration area under curve” value was 3980 (active). In the case of `CSCC[C@H](NC(=O)[C@@H](N)CCCN=C(N)N)C(=O)O` (plate: PM6), the “respiration area under curve” value is reported as 9220 (active). `NC(=O)C[C@H](N)C(=O)N[C@@H](CCC(=O)O)C(=O)O` (plate: PM6) was tested, and the “respiration area under curve” value was 4770 (active). `CSCCC(N)C(=O)NC(CCCN=C(N)N)C(=O)O` (stereo not drawn) (plate: PM7) was tested, and the “respiration area under curve” value was 13200 (active). For `CCC(C)C(N)C(=O)NC(CC(N)=O)C(=O)O` (stereo not drawn) (plate: PM8), the “respiration area under curve” value was 7760 (active). For `CSCCC(NC(=O)C(N)C(C)C)C(=O)O` (stereo not drawn) (plate: PM8), the “respiration area under curve” value was 2570 (active). `CC(C)C[C@@H](N)C(=O)N[C@H](CC(C)C)C(=O)O` (plate: PM8) was tested, and the “respiration area under curve” value was 0 (inactive). In the case of `C[C@H](N)C(=O)N[C@@H](Cc1ccc(O)cc1)C(=O)O` (plate: PM6), the “respiration area under curve” value is reported as 5920 (active). `N[C@@H](CCC(=O)O)C(=O)N[C@@H](CCC(=O)O)C(=O)O` (plate: PM6) was tested, and the “respiration area under curve” value was 263 (inactive). In the case of `CC(C)C[C@H](NC(=O)[C@@H]1CCCN1)C(=O)O` (plate: PM7), the “respiration area under curve” value is reported as 5560 (active).

What follows are compounds tested on Pseudomonas aeruginosa PA14 wild type in the same assay as above.
Method: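 Biolog Phenotype MicroArray plates PM6-PM8: each di/tripeptide is the sole nitrogen source (IF-0 medium with succinate/ferric citrate and dye mix A). Tetrazolium reduction was read in the OmniLog every 15 min for 24 h at 37°C and summarised as area under the respiration curve (arbitrary units). The paper counts values below 2000 as no respiration and above 8000 as solid respiration. Replicate datasets are averaged.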
`O=C(O)[C@H](Cc1ccccc1)NC(=O)[C@@H]1CCCN1` (plate: PM7) was tested, and the “respiration area under curve” value was 7250 (active). `N[C@@H](Cc1ccccc1)C(=O)NCC(=O)NCC(=O)O` (plate: PM8) was tested, and the “respiration area under curve” value was 8700 (active). `NCC(=O)NCC(=O)O` (plate: PM6) was tested, and the “respiration area under curve” value was 3270 (active). In the case of `C[C@H](NC(=O)CCN)C(=O)O` (plate: PM8), the “respiration area under curve” value is reported as 6440 (active). `CC(C)[C@H](NC(=O)[C@@H](N)CCCN=C(N)N)C(=O)O` (plate: PM6) was tested, and the “respiration area under curve” value was 8950 (active). In the case of `CC(C)[C@H](NC(=O)[C@@H](N)Cc1ccc(O)cc1)C(=O)O` (plate: PM8), the “respiration area under curve” value is reported as 7430 (active). With `CC(C)C[C@H](NC(=O)[C@@H](N)[C@@H](C)O)C(=O)O` (plate: PM7) the “respiration area under curve” value was 7920 (active). For `C[C@@H](O)[C@H](N)C(=O)NCC(=O)O` (plate: PM7), the “respiration area under curve” value was 8140 (active). In the case of `CC[C@H](C)[C@H](N)C(=O)N[C@@H](Cc1c[nH]c2ccccc12)C(=O)O` (plate: PM6), the “respiration area under curve” value is reported as 1090 (inactive). With `CSCC[C@H](NC(=O)[C@@H](N)CCCN=C(N)N)C(=O)O` (plate: PM6) the “respiration area under curve” value was 10500 (active). In the case of `CSCCC(N)C(=O)NC(CCCN=C(N)N)C(=O)O` (stereo not drawn) (plate: PM7), the “respiration area under curve” value is reported as 14600 (active). In the case of `CCC(C)C(N)C(=O)NC(CC(N)=O)C(=O)O` (stereo not drawn) (plate: PM8), the “respiration area under curve” value is reported as 9360 (active). For `CC(C)C[C@@H](N)C(=O)N[C@H](CC(C)C)C(=O)O` (plate: PM8), the “respiration area under curve” value was 0 (inactive).
